Calls of active or inactive are those of the source. Unless noted, how the calls were made is not given here.
Assays:
[1] = resazurin metabolic signal in HepG2 cells – cell-based, resazurin fluorescence, 24 h, PK04 Diversity Set, profiling panel (AID 1172); conditions: HepG2 viability, higher = more signal
[2] = budding yeast growth changes without added modifier – OD600, strain BY4716, 24 h, basal condition, primary screen (AID 1173); conditions: S. cerevisiae BY4716 growth, OD600, 24 h; higher = more signal, called active from +8 up or from −8 down
[3] = viability profiling in MM1S myeloma cells – cell-based, resazurin fluorescence, basal, 24 h, PK04 Diversity Set, profiling panel (AID 1174); conditions: higher = more signal, called active from +8 up or from −8 down;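 further: MM1S multiple myeloma cell line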
[4] = molecular target: Dihydroorotate dehydrogenase (quinone), mitochondrial (Plasmodium falciparum (isolate 3D7)) (UniProt Q08210); test: inhibition of P. falciparum DHODH – biochemical, C-terminal His tag, absorbance 600 nm, primary screen (AID 1175); conditions: PfDHODH enzyme, DCIP absorbance 600 nm; higher = more signal, called active from +8 up or from −8 down;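 further: recombinant parasite enzyme with a five histidine tag at its C terminus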
Chain of Dihydroorotate dehydrogenase (quinone), mitochondrial (Plasmodium falciparum (isolate 3D7)) (Q08210 whole entry, looked up): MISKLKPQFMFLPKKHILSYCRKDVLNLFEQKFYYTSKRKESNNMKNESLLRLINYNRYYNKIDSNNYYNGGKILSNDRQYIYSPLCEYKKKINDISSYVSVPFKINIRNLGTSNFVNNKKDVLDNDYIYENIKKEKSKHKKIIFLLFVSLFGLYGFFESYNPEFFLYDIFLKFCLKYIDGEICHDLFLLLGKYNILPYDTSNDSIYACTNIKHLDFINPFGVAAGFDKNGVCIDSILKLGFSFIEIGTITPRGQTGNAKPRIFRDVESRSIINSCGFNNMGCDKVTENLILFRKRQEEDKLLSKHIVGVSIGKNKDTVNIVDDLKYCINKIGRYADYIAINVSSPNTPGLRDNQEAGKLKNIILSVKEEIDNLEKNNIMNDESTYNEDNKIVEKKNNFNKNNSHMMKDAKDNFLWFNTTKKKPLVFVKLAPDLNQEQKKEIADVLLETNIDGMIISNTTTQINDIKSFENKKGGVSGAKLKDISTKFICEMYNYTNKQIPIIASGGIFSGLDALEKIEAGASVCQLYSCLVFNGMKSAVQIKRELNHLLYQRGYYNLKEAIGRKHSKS

[5] = inhibition of PAO1 biofilm formation – strain PAO1, LB-PBS medium, absorbance 600 nm, primary screen (AID 1176); conditions: P. aeruginosa PAO1 growth/biofilm, A600, 12 h; higher = more signal
[6] = growth modulation of vineyard yeast isolate – strain RM11-1a, OD600, basal, 24 h, primary screen (AID 1177);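 further: cultures grown under basal conditions with no added stressor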; conditions: S. cerevisiae RM11-1a growth, OD600, 24 h; higher = more signal, called active from +8 up or from −8 down
[7] = growth of efflux-deficient E. coli DRC39 – strain DRC39, OD650, 24 h, E. coli filamentation inducers, primary screen (AID 1178);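 further: growth measured as culture turbidity by optical density at 650 nm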; conditions: E. coli DRC39 acrAB, higher = more signal, called active from +8 up or from −8 down
[8] = growth of efflux-deficient E. coli DRC39 – strain DRC39, OD650, 48 h, E. coli filamentation inducers, primary screen (AID 1179);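 further: screen aims at cell division blockers that make cells filament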; conditions: E. coli DRC39 delta-acrAB growth, higher = more signal, called active from +8 up or from −8 down
[9] = viability profiling in RPMI8226 myeloma cells – cell-based, resazurin fluorescence, basal, 24 h, PK04 Diversity Set, profiling panel (AID 1180); conditions: higher = more signal;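 further: RPMI8826 multiple myeloma cell line at 5000 cells per well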
[10] = molecular target: E3 ubiquitin-protein ligase XIAP (Homo sapiens) (UniProt P98170); test: small molecules binding XIAP protein – biophysical, small-molecule microarray, fluorescence 635 nm, primary screen (AID 1181); conditions: higher = more signal;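 further: score merges 667 nm emission and signal to noise over triplicate slides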
Chain of E3 ubiquitin-protein ligase XIAP (Homo sapiens) (P98170 whole entry, looked up, the tested form may be a part): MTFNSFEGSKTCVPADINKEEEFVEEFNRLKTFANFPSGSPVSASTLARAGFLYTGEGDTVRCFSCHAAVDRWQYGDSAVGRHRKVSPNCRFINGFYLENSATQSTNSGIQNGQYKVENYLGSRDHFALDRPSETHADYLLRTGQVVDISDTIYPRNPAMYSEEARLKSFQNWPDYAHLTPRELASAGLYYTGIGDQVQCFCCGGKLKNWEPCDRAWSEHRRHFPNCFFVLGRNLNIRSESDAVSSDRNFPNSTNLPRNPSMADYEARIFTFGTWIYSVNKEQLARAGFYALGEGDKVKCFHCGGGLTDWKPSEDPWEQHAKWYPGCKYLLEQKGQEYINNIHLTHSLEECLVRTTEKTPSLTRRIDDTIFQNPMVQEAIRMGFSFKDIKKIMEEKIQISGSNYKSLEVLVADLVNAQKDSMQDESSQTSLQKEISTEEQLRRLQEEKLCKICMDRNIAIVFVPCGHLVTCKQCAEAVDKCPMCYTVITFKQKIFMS

[11] = tested on: XIP peptide (Xip251-270) binding; test: XIP fragment 251-270 binding compounds – biochemical, small-molecule microarray, fluorescence 635/667 nm, 0.1 µg/mL protein, primary screen (AID 1182); conditions: fluorescent protein binding, 635 nm, higher = more signal, called active from +8 up or from −8 down
XIP peptide (Xip251-270) = test: compounds binding XIP fragment 251-270 – biochemical, small-molecule microarray, fluorescence 635/667 nm, 0.5 µg/mL protein, primary screen (AID 1183); conditions: fluorescence 635 nm, higher = more signal
[12] = blood-stage malaria parasite viability loss – strain 3D7, DAPI fluorescence, 100 nL, primary screen (AID 1184);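 further: parasites grown inside human red blood cells in medium with human serum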; conditions: P. falciparum 3D7 growth, 3 d, higher = more signal
[13] = molecular target: Homeobox protein Hox-A13 (Mus musculus) (UniProt Q62424); test: disruptors of Hoxa13 oligonucleotide interaction – biochemical, fluorescence polarization, labeled oligonucleotide, primary screen (AID 1185); conditions: Hoxa13:DNA binding, 15 min, higher = more signal, called active from +8 up or from −8 down
Chain of Homeobox protein Hox-A13 (Mus musculus) (Q62424 whole entry, looked up): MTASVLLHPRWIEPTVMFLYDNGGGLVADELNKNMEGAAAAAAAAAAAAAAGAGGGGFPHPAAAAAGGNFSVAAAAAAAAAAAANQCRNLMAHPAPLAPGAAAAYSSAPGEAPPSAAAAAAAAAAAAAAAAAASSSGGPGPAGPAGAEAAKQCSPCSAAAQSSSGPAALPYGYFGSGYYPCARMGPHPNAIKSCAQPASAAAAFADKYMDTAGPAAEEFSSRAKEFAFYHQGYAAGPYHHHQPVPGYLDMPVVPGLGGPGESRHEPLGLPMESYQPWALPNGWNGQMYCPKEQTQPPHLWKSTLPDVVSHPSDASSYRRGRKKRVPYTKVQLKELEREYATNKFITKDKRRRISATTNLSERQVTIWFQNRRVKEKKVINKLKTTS

[14] = blockers of DNA damage checkpoint Chk1 activation – imaging, HeLa, hydroxyurea, phospho-Chk1 antibody, percent positive cells, primary screen (AID 1186); conditions: hydroxyurea-induced phospho-Chk1 immunofluorescence imaging, higher = more signal
[15] = blockers of DNA damage checkpoint Chk1 activation – imaging, HeLa, hydroxyurea, phospho-Chk1 nuclear intensity, primary screen (AID 1187); conditions: hydroxyurea-induced phospho-Chk1 immunofluorescence imaging, higher = more signal

| SMILES | z-score [1] | z-score [2] | z-score [3] | composite z-score [4] | z-score [5] | z-score [6] | z-score [7] | z-score [8] | z-score [9] | composite z-score [10] | composite z-score [11] | composite z-score (XIP peptide (Xip251-270)) | z-score [12] | z-score [13] | z-score [14] | z-score [15] |
| --- | --- | --- | --- | --- | --- | --- | --- | --- | --- | --- | --- | --- | --- | --- | --- | --- |
| COCCCNC(=O)[C@]1(Cc2ccccc2N=[N+]=[N-])N=C(c2ccc(OCCCO)cc2)O[C@@H]1c1ccccc1N=[N+]=[N-] | -2.52 | 0.298 (inactive) | -3 (inactive) | -0.282 (inactive) | 1.07 (inactive) | 0.315 (inactive) | 0.342 (inactive) | -0.435 (inactive) | -2.76 | -0.0332 | -0.207 (inactive) | 0.538 | -2.11 | -1.51 (inactive) | -0.553 (inactive) | -0.627 (inactive) |
| COC(=O)[C@@]1(Cc2ccc(F)cc2)[C@H]2c3cc(C(=O)N4CCCC4)n(CCc4c[nH]c5ccc(OC)cc45)c3C[C@H]2CN1C(=O)c1ccccc1 | -0.946 | 0.813 (inactive) | -2.53 (inactive) | -3.91 (inactive) | 3.29 (inactive) | 0.622 (inactive) | -0.137 (inactive) | -0.72 (inactive) | -3.36 | 0.498 | 0.804 (inactive) | 0.727 | -1.74 | -3.53 (inactive) | -0.371 (inactive) | -0.199 (inactive) |
| CCCCC(=C=CC[C@@H](O)c1ccc(OCCO)cc1)C[C@@H](O)COCc1ccccc1 | 0.931 | -5.91 (inactive) | -0.301 (inactive) | -2.29 (inactive) | 0.637 (inactive) | -3.31 (inactive) | 1.9 (inactive) | 1.55 (inactive) | -0.342 | 0.124 | 0.117 (inactive) | 0.408 | -2.73 | -4.47 (inactive) | -0.263 (inactive) | 0.737 (inactive) |
| NCCCCCNC(=O)[C@@H]1C[C@@H]2C(=O)N[C@@H](CCCCN)C(=O)N2[C@@H]1c1cccc(OCCO)c1 | 1.03 | 0.198 (inactive) | 1.11 (inactive) | -0.308 (inactive) | -0.105 (inactive) | -0.0041 (inactive) | 0.928 (inactive) | 1.22 (inactive) | 1 | -0.399 | 0.824 (inactive) | 0.793 | -0.119 | -0.453 (inactive) | 0.0424 (inactive) | -0.0136 (inactive) |
| COC(=O)[C@@]1(Cc2ccc(OC)cc2)[C@H]2c3cc(C(=O)N(C)C)n(Cc4nc5ccccc5[nH]4)c3C[C@H]2CN1C(=O)c1ccccc1 | 0.014 | 1.03 (inactive) | -1.45 (inactive) | -0.291 (inactive) | -0.0982 (inactive) | 1.11 (inactive) | -0.614 (inactive) | -1.18 (inactive) | -2.51 | 0.382 | 0.469 (inactive) | 0.599 | -1.17 | -3.08 (inactive) | 0.399 (inactive) | 0.0842 (inactive) |
| O=C(NC1CC1)[C@@H]1c2ccccc2C(=O)N(Cc2ccccc2)[C@H]1c1ccc(CO)cc1 | 0.0991 | 0.172 (inactive) | -0.556 (inactive) | -0.0098 (inactive) | -0.149 (inactive) | 0.0831 (inactive) | 0.693 (inactive) | 1.58 (inactive) | 0.904 | 0.159 | 1.38 (inactive) | 0.752 | -1.55 | -2.86 (inactive) | -0.556 (inactive) | -0.679 (inactive) |
| CC=CC(O)C1C=CC2C(=O)N(c3ccccc3)C(=O)C2N1Nc1ccccc1 (stereo not given) | 0.965 | -1.01 (inactive) | 0.171 (inactive) | -0.174 (inactive) | 1.89 (inactive) | -0.564 (inactive) | 0.176 (inactive) | 0.412 (inactive) | 0.394 | 0.649 | 0.228 (inactive) | 0.813 | -0.0445 | -4.14 (inactive) | 0.0716 (inactive) | -0.167 (inactive) |
| Cc1ccc(S[C@]2(C(=O)NCC(C)C)CC(=O)N(Cc3ccccc3Cl)[C@@H]2c2ccc(CO)cc2I)cc1 | 0.0825 | -1.61 (inactive) | -1.68 (inactive) | -0.0436 (inactive) | 0.82 (inactive) | -1.33 (inactive) | -0.0158 (inactive) | 0.0686 (inactive) | -2.44 | -0.152 | 2.28 (inactive) | 0.157 | -0.548 | -2.97 (inactive) | -0.346 (inactive) | -0.237 (inactive) |
| CO[C@H]1O[C@H](CO)[C@@H](OC(=O)Nc2ccc(Oc3ccccc3)cc2)[C@H](OC(=O)Nc2ccccc2-c2ccccc2)[C@@H]1OC(=O)Nc1ccccc1-c1ccccc1 | 0.776 | 1.01 (inactive) | -0.648 (inactive) | 0.308 (inactive) | 0.18 (inactive) | 2.58 (inactive) | -0.325 (inactive) | -0.0232 (inactive) | -0.296 | -0.117 | 0.356 (inactive) | 0.759 | -2.39 | -1.71 (inactive) | -0.141 (inactive) | -0.148 (inactive) |
| O=c1cccc(-c2cccc(Cl)c2)o1 | -0.381 | -8.75 (active) | 0.149 (inactive) | -0.0422 (inactive) | -0.377 (inactive) | -0.401 (inactive) | 0.304 (inactive) | -0.326 (inactive) | -0.4 | -0.0052 | 0.165 (inactive) | 0.108 | 0.204 | -0.814 (inactive) | 0.0366 (inactive) | -0.411 (inactive) |

From PubChem BioAssay
